Source: PubChem BioAssay (NCI)
This is part of a sample that, as a whole, favours compounds with a hit. Of some 83,000 tested, about 20% had one in any assay.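 Assay: single dose, 48 h. Readout: percent growth (0 = no net growth; negative = cell death). Active: <10.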 A number with no mark means an inactive call. Active and inactive are the calls of the source.

Assays:
Experiment in all cases: NCI-60 one-dose screen, 48 h (100 = growth as untreated, 0 = no growth, -100 = all killed)
Conditions in all cases: 10 µM unless noted
[1] = test system: BT-549 breast
[2] = test system: MDA-MB-435 melanoma
[3] = test system: SW-620 colon
[4] = test system: MCF7 breast
[5] = test system: HCT-116 colon
[6] = test system: HCC-2998 colon
[7] = test system: KM12 colon

Structure (SMILES) | growth [1] | growth [2] | growth [3] | growth [4] | growth [5] | growth [6] | growth [7]
COc1cc2oc(-c3cccc(NC(=O)Nc4ccc5c(c4)OCO5)c3)cc(=O)c2c(OC)c1OC | 59.8% | 68.7% | 57.3% | 65.1% | 50.2% | 59.2% | 48.5%
Cn1c(C(N)=O)cc2c1-c1nc(NC3CCCCC3)ncc1CCC2 | 80.7% | 96.5% | 89.7% | 90.6% | 88.1% | 97.5% | 104%
c1ccc2nc(-c3ccc4ccccc4n3)ccc2c1 | 93.7% | 91.9% | 100% | 61.8% | 88.7% | 101% | 90.4%
CCN1C(=O)N(CC)C2C1NN=c1s/c(=C\c3cccc(F)c3)c(=O)n12 (configuration not stated) | 17.1% | -34.1% (active) | 28.5% | 20% | 6.81% (active) | 19.5% | 11.2%
Cc1oc2nc[nH]c(=O)c2c1C(=O)/C=C/c1ccc(Cl)cc1 | 20.2% | 6.74% (active) | 8.49% (active) | 15.4% | 13.7% | 83.1% | 13.6%
CC(=O)c1cc(C(=O)c2ccc3c(c2)Sc2ccccc2N3)c2cc(C)ccn12 | -13.9% (active) | -19.7% (active) | 22.4% | 10.8% | -23.6% (active) | 23.2% | 5.18% (active)
Cc1cc(Nc2nc(-c3ccc(F)cc3)nc3ccccc23)n[nH]1 | 72.9% | 31.2% | 48.8% | 23.8% | 28.5% | 67.3% | 14.8%
CCN1C(=O)N(CC)C2Nn3c(s/c(=C4\C(=O)N(C5CCCC5)c5ccccc54)c3=O)=NC21 (configuration not stated) | 79.3% | -15.9% (active) | 53.9% | 45.7% | 19.8% | 91.8% | 23.8%
COc1cc2nc(N3CCC[C@@H](NC4=CC(=O)c5ccccc5C4=O)C3)nc(N)c2cc1OC | 118% | 64.7% | -60.6% (active) | -63.3% (active) | -83.6% (active) | 106% | -35.2% (active)
COc1ccc(NC(=O)/N=c2\oc3c(OC)cccc3cc2-c2cc3ccccc3[nH]2)cc1 | 81.9% | 82.6% | 70.3% | 70.1% | 28.1% | 95.5% | 63.1%
O=S(=O)(NCCCNc1nccc(-c2c(-c3ccc(F)c(O)c3)nc3sccn23)n1)c1ccc(Cl)cc1 | 101% | 32.5% | 99.2% | 77.2% | 46.3% | 112% | 75.1%
O=C1CCCCN1CCCCC#Cc1ccccc1C#Cc1ccc([N+](=O)[O-])cc1 | 65.9% | 45.5% | 27.3% | 49.6% | 23.1% | 67.2% | 27.2%
C#CCN1C(=O)/C(=c2\sc3n(c2=O)NC2C(N=3)N(CC)C(=O)N2CC)c2ccccc21 (configuration not stated) | 83.4% | -26.6% (active) | 41% | 42.2% | 27% | 100% | 46.8%
CCC(c1ccc(OC)cc1)C(CC)c1ccc(O)c(CN2CCCC2)c1 (configuration not stated) | 2.58% (active) | -31.6% (active) | 0.333% (active) | -44.4% (active) | 35.9% | -83% (active) | 27.9%
CCCCCCCCCN1C(=O)/C(=c2\sc3n(c2=O)C2C(NN=3)N(CC)C(=O)N2CC)c2ccccc21 (configuration not stated) | 82.2% | -9.54% (active) | 30.5% | 27.9% | 5.86% (active) | 102% | 9.43% (active)
CCN(Cc1ccccc1)c1ccc(SC#N)cc1 | 71.5% | 98.6% | 83.8% | 75.3% | 43.7% | 94.1% | 41.3%
CCSc1nnc(NC(=O)COc2ccc(Cl)cc2C)s1 | 110% | 84% | 102% | 91% | 103% | 131% | 109%
O=C(C[N+](=O)[O-])c1ccc(Cl)cc1 | 102% | 114% | 106% | 100% | 101% | 110% | 109%
COc1ccc(C(=O)/C=C/c2ccc(/C=C/c3cc(OC)c(OC)c(OC)c3)cc2)cc1 | 41.6% | 41% | 39.3% | 30.6% | 17.5% | 94.1% | 29.2%
CCc1cccc(C)c1NC(=O)c1sc2nc3c(cc2c1N)C(=O)CCC3 | 46.8% | -27.5% (active) | 28.7% | 20.3% | 31.6% | 10.2% | 19%

Structure (SMILES) | growth [1] | growth [2] | growth [3] | growth [4] | growth [5] | growth [6] | growth [7]
COc1ccc(OC)c(/C=C2\Oc3cc(OCCN4CCCC4)ccc3C2=O)c1 | 95.7% | 97% | 81.4% | 88.1% | 69% | 98.7% | 85.4%
C#CCN1C(=O)/C(=c2\sc3n(c2=O)C2C(NN=3)N(CC)C(=O)N2CC)c2ccccc21 (configuration not stated) | 39.7% | -63.2% (active) | 24.3% | 23.3% | 4.43% (active) | -1.47% (active) | 14.1%
CCn1cc(C(=O)O)c(=O)c2cc(F)c(N3CCN(S(=O)(=O)c4cccc5ccccc45)CC3)cc21 | -4.35% (active) | 11.4% | 22.8% | 14.6% | 5.45% (active) | 31.6% | 11.7%
Clc1nc(Cl)c2ncn(C/C=C/Cn3cnc4c(Cl)nc(Cl)nc43)c2n1 | -33.3% (active) | 98.3% | 45% | 38.3% | 33.3% |  | 78.7%
Nc1c(C(=O)Nc2cccc(Cl)c2Cl)sc2nc3c(cc12)C(=O)CCC3 | 95.3% | 20.6% | 64% | 86.7% | 93% | 77.8% | 67.5%
O=C1Nc2ccc(Br)cc2C1=N/C=c1\[nH]c(=O)/c(=C/c2ccc(Cl)cc2)s1 | 99.8% | 104% | 104% | 86.6% | 87.9% | 118% | 107%
COc1cc(OC)cc(-c2n[nH]nc2-c2ccc3c(c2)OCO3)c1 | 51.2% | -82.8% (active) | 30.8% | 24.3% |  | 31.9% | 25.1%
CN(C)c1ccc(C2CC(c3ccccc3)=NN2/C=C2\SC(=O)NC2=O)cc1 (configuration not stated) | 87% | 83.1% | 83.9% | 65.4% | 85.9% | 101% | 82.2%
CCN1C(=O)/C(=c2\sc3n(c2=O)C2C(NN=3)N(CC)C(=S)N2CC)c2ccccc21 (configuration not stated) | 98.8% | 88.4% | 102% | 82.8% | 103% | 104% | 102%
COc1cc(C(=O)OCCCCCCCCCCC[P+](c2ccccc2)(c2ccccc2)c2ccccc2)ccc1O | -60.8% (active) | -46.7% (active) | -0.568% (active) | -40.8% (active) | -33.6% (active) | 19.3% | -80.6% (active)
COc1cc2nc(SCc3cc(OC)c(OC)c(OC)c3)n(Cc3ccccc3)c(=O)c2cc1OC | 16.8% | -20.3% (active) | 33.5% | 10.1% |  | 40.9% | 15.4%
CC[C@H](C)[C@@H]1NC(=O)[C@H]([C@@H](C)O)NC(=O)C(Cc2ccccc2)NC(=O)[C@@H]2CCCN2C(=O)C(C(C)C)NC(=O)C(Cc2ccccc2)NC(=O)CNC(=O)[C@@H]2CCCN2C1=O (some centres not stated) |  | 74% | 68.3% | 67.4% | 18.8% | 88.2% | 59.2%
c1ccc(CCn2nnc3c(Nc4ccc(N5CCOCC5)cc4)ncnc32)cc1 |  | 23.8% | 62.8% | 89.1% | 54% | 105% | 53.2%
Cc1oc2nc[nH]c(=O)c2c1C(=O)/C=C/c1ccc(Cl)cc1Cl | 73.8% | 57.2% | 31.2% | 39% |  | 102% | 52.1%
O=C(/C=C/CN1CCOCC1)Nc1cc2c(Nc3cccc(Cl)c3F)ncnc2cc1OCCOC(F)F | 86% | 97.2% | 90.7% | 65.5% | 82.9% | 86.2% | 90.2%
COc1cccc(-n2cc(-c3nc(Cl)c4ccccc4n3)nn2)c1 | 96.1% | 97.3% | 110% | 92.6% | 89.5% | 105% | 106%
CCOC(=O)c1ccccc1NC(c1ccccc1)c1ccc2cccnc2c1O (configuration not stated) | 17.9% | 39.4% | 37.5% | 16.1% |  | 51.8% | 29.8%
CN1CCN(c2ccc3cc(-c4nc5ccccc5[nH]4)c(=O)oc3c2)CC1 | 87.7% | 99.5% | 107% | 73.6% |  | 114% | 90%
O=C(CC(O)c1ccncc1)c1ccccc1 (configuration not stated) | -63.7% (active) | 105% | 109% | -24.2% (active) | 15.5% | 19.2% | 38.2%
Nc1ccc(S(=O)(=O)c2ccc(Cl)cc2)cc1 | 97.2% | 121% | 94.1% | 99.3% | 97.2% | 102% | 93.4%

Structure (SMILES) | growth [1] | growth [2] | growth [3] | growth [4] | growth [5] | growth [6] | growth [7]
C/C(=N\NC(=O)CC#N)c1cc2cc(Cl)ccc2o1 | 125% | 106% | 102% | 72.2% | 107% |  | 98.9%
CCC(=O)Nc1ccccc1C#C/C=C\C#Cc1ccccc1SC | 71.6% | -16.5% (active) | 35.3% | 62.2% | 41.6% |  | 43.5%
COc1cc(C2C=C(C)N=C3SC=CN32)cc(OC)c1OC (configuration not stated) | 106% | 98.6% | 111% | 93.3% |  | 106% | 111%
CNC(C)=O | 76.3% | 105% | 105% | 90.5% |  | 101% | 106%
COc1ccc(/C=C2\Oc3cc(OCCN4CCCC4)ccc3C2=O)c(OC)c1 | 94.2% | 94.3% | 79.2% | 85.1% | 41.3% | 98.2% | 74.3%
CC(C)C[C@H](NC(=O)Cn1ccc(NCc2ccccc2)cc1=O)B(O)O | 3.58% (active) | -62.2% (active) | 4.73% (active) | 28.9% |  | 0.885% (active) | 24.7%
COc1ccc(S(=O)(=O)Nc2cc(/C=C\c3cc(OC)c(OC)c(OC)c3)cc(OC)c2OC)cc1OC | 47% | -66.5% (active) | 25.5% | 18.1% | 15.6% | 21.1% | 21.7%
FC(F)(F)c1cccc(-n2nnc3cnc(Nc4ccc(N5CCCCC5)cc4)nc32)c1 |  | 37.5% | 35.7% | 71.2% | 4.87% (active) | 88.3% | 65.8%
CCN1C(=O)N(CC)C2C1NN=c1s/c(=C3\C(=O)N(C4CCCC4)c4ccccc43)c(=O)n12 (configuration not stated) | 20% | -42.8% (active) | 28.5% | 21.4% | 0.802% (active) | -16.7% (active) | 10.9%
COc1cc(CCn2nnc3c(NCCCCO)ncnc32)cc(OC)c1 |  | 97.9% | 97.9% | 99.6% | 97.7% | 102% | 103%
CCN(C(=O)c1cc2ccccc2[nH]1)[C@H]1CCC[C@@H](NCc2ccc(OC)cc2)C1 | 102% | 93.1% | 91.2% | 84% | 92.1% | 78.3% | 90.4%
COc1ccc(-c2nc(-c3nc4ccc(F)cc4[nH]3)cc3c2[nH]c2ccccc23)cc1 | 41.8% | 27.5% | 48.3% | 32.2% | 25.3% | 30.9% | 23.4%
COc1cccc(NC(=O)Cn2cc3c(=O)oc4ccccc4c3n2)c1 | 94.5% | 88.1% | 103% | 88.1% |  | 110% | 100%
CCN1C(=O)N(CC)C2Nn3c(s/c(=C\c4cccc(F)c4)c3=O)=NC21 (configuration not stated) | 80.4% | 5.47% (active) | 57.4% | 54.7% |  | 98.7% | 49.1%
COc1ncc(-c2ccc3ncnc(Nc4cccc(Cl)c4)c3c2)cc1N(S(C)(=O)=O)S(C)(=O)=O | 78.1% | 77.7% | 75.7% | 27.7% |  | 76.4% | 81.1%
Cc1ccc(S(=O)(=O)OC2COCOC2C(OS(=O)(=O)c2ccc(C)cc2)C2OCOCC2OS(=O)(=O)c2ccc(C)cc2)cc1 (configuration not stated) | 98.2% | 108% | 108% | 103% | 105% | 113% | 107%
O=C(Nc1ccccc1)OCC1OCOC(COC(=O)Nc2ccccc2)C1OC(=O)Nc1ccccc1 (configuration not stated) | 93.5% | 11.2% | 8.17% (active) | 16.5% | -51.6% (active) | 36.9% | 51.2%
COc1cc(CCn2nnc3c(Nc4ccc(N5CCOCC5)cc4)ncnc32)cc(OC)c1 |  | 68.2% | 90.8% | 102% | 101% | 99.7% | 81.6%
